# Results filed as inconclusive are left out. Entries that show only a call come without a potency. Calls of active or inactive are those of the source. Calls come from the whole dose curve; as a rule, active = well fitted curve in the direction sought with a large enough effect; inconclusive = small, poorly fitted or top-dose-only effect, or another doubt; inactive = no such curve, though single readings can be large; an effect the other way counts as inactive or inconclusive.
# Legend:
# [1] = Quantitative highthroughput screen to assess conditional lethalithy of NOMO1 cells grown in RPMI1640 with untreated serum (RPMI+s) (AID 1963876); settings: NOMO1 AML cells in RPMI+serum, CellTiter-Glo viability, 48 h; series mostly up to 45.8 µM; note: nearly all actives have a fitted effect of over 35% in size
# Summary of the method: (§1)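 Each medium arm—HPLM with 10% dialyzed FBS, or RPMI1640 with 5 mM glucose and 10% untreated or dialyzed FBS—was screened against an 11-point, 3-fold compound titration for 48 h at 37 °C, with CellTiter-Glo luminescence as endpoint.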
# [2] = Quantitative highthroughput screen to assess conditional lethalithy of NOMO1 cells grown in RPMI1640 with dialyzed fetal bovine serum (RPMI+ds) (AID 1963877); settings: NOMO1 in RPMI+dialyzed FBS viability, ATP luminescence, 48 h; series mostly up to 45.8 µM; note: nearly all actives have a fitted effect of over 30% in size
# Summary of the method: as §1
# [3] = Quantitative highthroughput screen to assess conditional lethalithy of NOMO1 cells grown in Human Plasma-Like Medium with dialyzed fetal bovine serum (HPLM+ds) (AID 1963878); settings: NOMO1 AML cells in HPLM+ds, CellTiter-Glo viability, 48 h; series mostly up to 45.8 µM; note: nearly all actives have a fitted effect of over 35% in size
# Summary of the method: as §1
# [4] = Quantitative highthroughput screen to assess conditional lethalithy of P12 Ichikawa cells grown in Human Plasma-Like Medium with dialyzed fetal bovine serum (HPLM+ds) (AID 1963879); settings: ATP luminescence, 48 h; Potency: viability; series mostly up to 45.8 µM; note: nearly all actives have a fitted effect of over 35% in size
# Summary of the method: as §1
# [5] = Quantitative highthroughput screen to assess conditional lethalithy of P12 Ichikawa cells grown in RPMI1640 with dialyzed fetal bovine serum (RPMI+ds) (AID 1963880); settings: ATP luminescence, 48 h; Potency: P12-Ichikawa viability; series mostly up to 45.8 µM; note: nearly all actives have a fitted effect of over 35% in size
# Summary of the method: as §1
# [6] = Quantitative highthroughput screen to assess conditional lethalithy of P12 Ichikawa cells grown in RPMI1640 with untreated serum (RPMI+s) (AID 1963881); settings: ATP luminescence, 48 h; Potency: viability; series mostly up to 45.8 µM; note: nearly all actives have a fitted effect of over 35% in size
# Summary of the method: as §1
# [7] = Quantitative highthroughput screen to assess conditional lethalithy of SEM cells grown in Human Plasma-Like Medium with dialyzed fetal bovine serum (HPLM+ds) (AID 1963882); settings: SEM B-ALL cells in HPLM+ds, CellTiter-Glo viability, 48 h; series mostly up to 45.8 µM; note: nearly all actives have a fitted effect of over 35% in size
# Summary of the method: as §1
# [8] = Quantitative highthroughput screen to assess conditional lethalithy of SEM cells grown in RPMI1640 with unreated serum (RPMI+s) (AID 1963883); settings: SEM B-ALL cells, CellTiter-Glo viability, 48 h; series mostly up to 45.8 µM; note: nearly all actives have a fitted effect of over 35% in size
# Summary of the method: as §1
# [9] = Quantitative highthroughput screen to assess conditional lethalithy of SEM cells grown in RPMI1640 with dialyzed fetal bovine serum (RPMI+ds) (AID 1963884); settings: SEM B-ALL cells, RPMI+dialyzed FBS, CellTiter-Glo viability, 48 h; series mostly up to 45.8 µM; note: nearly all actives have a fitted effect of over 35% in size
# Summary of the method: as §1
# Potency is the fitted concentration of half-maximal effect.
Structure (SMILES),Potency [1],Potency [2],Potency [3],Potency [4],Potency [5],Potency [6],Potency [7],Potency [8],Potency [9]
O=c1ccc2ccc(O)c(O)c2o1,inactive,inactive,inactive,,,,,,
CN(C)CC=CC(=O)Nc1cc2c(Nc3ccc(F)c(Cl)c3)ncnc2cc1O[C@H]1CCOC1,1.87 µM (active),1.87 µM (active),1.66 µM (active),1.66 µM (active),2.35 µM (active),1.87 µM (active),1.05 µM (active),0.743 µM (active),1.18 µM (active)
O=C1c2c(O)cccc2[C@@H]([C@@H]2O[C@H](CO)[C@@H](O)[C@H](O)[C@H]2O)c2cc(CO)cc(O)c21,inactive,inactive,inactive,inactive,inactive,inactive,inactive,inactive,inactive
CO[C@H]1/C=C\O[C@@]2(C)Oc3c(C)c(O)c4c(O)c(c(C=NN5CCN(C6CCCC6)CC5)c(O)c4c3C2=O)NC(=O)C(C)=CC=C[C@H](C)[C@H](O)[C@@H](C)[C@@H](O)[C@@H](C)[C@H](OC(C)=O)[C@H]1C,1.66 µM (active),2.64 µM (active),2.35 µM (active),2.64 µM (active),2.64 µM (active),,,,
O=C(O)c1cccnc1Nc1cccc(C(F)(F)F)c1,inactive,inactive,inactive,inactive,inactive,inactive,inactive,,
C=CC(=O)Nc1cccc(Nc2nc(NC3CCC(N(C)C)CC3)nc3c2ncn3C(C)C)c1 (stereo unspecified),2.96 µM (active),2.35 µM (active),2.35 µM (active),3.32 µM (active),4.18 µM (active),3.32 µM (active),1.05 µM (active),2.09 µM (active),
O=C(Nc1cccc(Br)c1)c1cccc(S(=O)(=O)N2CCCCCC2)c1,inactive,inactive,inactive,inactive,,,,,
COc1cc(N2CCC(C(N)=O)CC2)ccc1Nc1nc(N)c(Cl)c(Nc2ccccc2S(=O)(=O)C(C)C)n1,20.9 µM (active),16.6 µM (active),16.6 µM (active),23.5 µM (active),18.7 µM (active),18.7 µM (active),8.33 µM (active),4.18 µM (active),9.35 µM (active)
CC(C)CN(C[C@H](O)[C@H](Cc1ccccc1)NC(=O)O[C@H]1CCOC1)S(=O)(=O)c1ccc(N)cc1,inactive,inactive,inactive,,,,,,
C=CC[N+]1([C@H]2C[C@H]3[C@@H]4CC[C@H]5C[C@H](O)[C@@H](N6CCOCC6)C[C@]5(C)[C@@H]4CC[C@]3(C)[C@H]2OC(C)=O)CCCC1,inactive,inactive,inactive,inactive,inactive,inactive,inactive,inactive,inactive
C[C@@H]1[C@H](C)CC[C@]2(C(=O)O)CC[C@]3(C)C(=CC[C@@H]4[C@@]5(C)C[C@@H](O)[C@H](O)[C@@](C)(CO)[C@H]5CC[C@]43C)[C@@H]12,inactive,inactive,inactive,inactive,inactive,inactive,,,
CCC(=C(CC)c1ccc(O)cc1)c1ccc(O)cc1,inactive,inactive,inactive,inactive,inactive,inactive,inactive,inactive,
CC=C1NC(=O)[C@H]2CSSCCC=C[C@H](CC(=O)N[C@H](C(C)C)C(=O)N2)OC(=O)[C@H](C(C)C)NC1=O,0.0418 µM (active),0.0526 µM (active),0.0372 µM (active),0.0372 µM (active),0.0372 µM (active),0.0372 µM (active),0.0372 µM (active),0.0296 µM (active),0.0372 µM (active)
C[C@H](Cn1cnc2c(N)ncnc21)OCP(=O)(O)O,inactive,inactive,inactive,inactive,inactive,inactive,inactive,inactive,inactive
CO[C@H]1C=CC=C(C)C(=O)NC2=CC(=O)C(NCCN(C)C)=C(C[C@@H](C)C[C@H](OC)[C@@H](O)[C@@H](C)C=C(C)[C@@H]1OC(N)=O)C2=O,0.743 µM (active),0.662 µM (active),0.662 µM (active),4.69 µM (active),0.935 µM (active),0.743 µM (active),0.166 µM (active),0.148 µM (active),0.118 µM (active)
C[C@@H]1O[C@@H](O[C@H]2CC[C@@]3(C)[C@H](CC[C@@H]4[C@H]3C[C@@H](O)[C@]3(C)[C@@H](C5=CC(=O)OC5)CC[C@]43O)C2)C[C@H](O)[C@@H]1O[C@H]1C[C@H](O)[C@H](O[C@H]2C[C@H](O)[C@@H](O)[C@@H](C)O2)[C@H](C)O1 (stereo in doubt),0.605 µM (active),0.382 µM (active),0.191 µM (active),0.0855 µM (active),0.191 µM (active),0.27 µM (active),0.0959 µM (active),0.382 µM (active),0.27 µM (active)
O=C(O)[C@H](CC(=O)N1C[C@@H]2CCCC[C@H]2C1)Cc1ccccc1,inactive,inactive,inactive,inactive,inactive,inactive,inactive,inactive,inactive
Cc1cccc(C#Cc2ccccc2)n1,inactive,inactive,inactive,inactive,inactive,inactive,inactive,inactive,13.2 µM (active)

Structure (SMILES),Potency [1],Potency [2],Potency [3],Potency [4],Potency [5],Potency [6],Potency [7],Potency [8],Potency [9]
C[C@]12C=CC(=O)N[C@@H]1CC[C@H]1[C@H]3CC[C@@H](C(=O)Nc4cc(C(F)(F)F)ccc4C(F)(F)F)[C@@]3(C)CC[C@@H]12,inactive,inactive,inactive,inactive,inactive,inactive,inactive,inactive,inactive
CC1(C)SCCN(S(=O)(=O)c2ccc(OCC#CCO)cc2)[C@@H]1C(=O)NO,inactive,inactive,inactive,inactive,inactive,inactive,inactive,inactive,inactive
CC1=C(CO)C(=O)O[C@@H]([C@@H](C)[C@H]2CC[C@H]3[C@@H]4C[C@H]5O[C@]56[C@@H](O)C=CC(=O)[C@]6(C)[C@@H]4CC[C@]23C)C1,0.372 µM (active),0.469 µM (active),0.296 µM (active),0.296 µM (active),0.264 µM (active),0.235 µM (active),0.235 µM (active),0.235 µM (active),0.264 µM (active)
CC1(C)CC(O)CC(C)(C)N1[O],inactive,inactive,inactive,inactive,inactive,inactive,inactive,inactive,inactive
NC[C@H]1O[C@H](O[C@H]2[C@@H](O)[C@@H](O[C@H]3O[C@H](CO)[C@@H](O)[C@H](N)[C@@H]3O)[C@H](N)C[C@@H]2N)[C@H](N)C[C@H]1O,inactive,inactive,inactive,inactive,inactive,inactive,inactive,inactive,inactive
COc1ccnc2[nH]cc(C(=O)C(=O)N3CCN(C(=O)c4ccccc4)C[C@@H]3C)c12,inactive,inactive,inactive,inactive,inactive,inactive,inactive,inactive,inactive
O=C(CS(=O)Cc1ccco1)NCC=CCOc1cc(CN2CCCCC2)ccn1 (stereo unspecified),inactive,inactive,inactive,inactive,inactive,inactive,inactive,inactive,inactive
C#C[C@]1(O)CC[C@H]2[C@H]3CCc4cc(OC)ccc4[C@H]3CC[C@@]21C,inactive,inactive,inactive,inactive,inactive,inactive,inactive,inactive,inactive
O=C1NC(=O)C(=Cc2ccc3nccc(-c4ccncc4)c3c2)S1,2.64 µM (active),1.32 µM (active),0.662 µM (active),7.43 µM (active),1.87 µM (active),1.87 µM (active),0.935 µM (active),0.935 µM (active),0.833 µM (active)
CCOc1cc2ncc(C#N)c(Nc3ccc(F)c(Cl)c3)c2cc1NC(=O)C=CCN(C)C,16.6 µM (active),7.43 µM (active),4.69 µM (active),3.72 µM (active),5.26 µM (active),5.26 µM (active),1.32 µM (active),0.418 µM (active),0.743 µM (active)
O=C(C=Cc1cccc(S(=O)(=O)Nc2ccccc2)c1)NO,17.1 µM (active),12.1 µM (active),13.6 µM (active),4.81 µM (active),6.05 µM (active),4.29 µM (active),0.679 µM (active),0.605 µM (active),0.762 µM (active)
COC(=O)[C@@H]1CC2=CC(=O)CC[C@]2(C)[C@@]23O[C@@H]2C[C@@]2(C)[C@H](CC[C@@]24CCC(=O)O4)[C@@H]13,inactive,inactive,inactive,inactive,inactive,inactive,inactive,inactive,inactive
OC[C@H]1O[C@@H](n2cnc3c2NC=NC[C@@H]3O)C[C@H]1O,inactive,inactive,inactive,inactive,inactive,inactive,inactive,inactive,inactive
Clc1ccc(-c2nc3sccn3c2C=NOCc2ccc(Cl)c(Cl)c2)cc1,inactive,inactive,inactive,inactive,inactive,inactive,inactive,inactive,inactive
Cc1c(O)cccc1C(=O)N[C@@H](CSc1ccccc1)[C@H](O)CN1C[C@H]2CCCC[C@@H]2C[C@@H]1C(=O)NC(C)(C)C,inactive,inactive,inactive,inactive,inactive,inactive,inactive,inactive,inactive
CN1[C@@H]2CCC[C@@H]1CC(NC(=O)c1nn(C)c3ccccc13)C2 (stereo partly specified),inactive,inactive,inactive,inactive,inactive,inactive,inactive,inactive,inactive
OCCn1cc(-c2ccc3c(c2)CCC3=NO)c(-c2ccncc2)n1,inactive,inactive,inactive,inactive,inactive,inactive,inactive,inactive,inactive
O=C(O)C=Cc1ccc(Cn2ccnc2)cc1,inactive,inactive,inactive,inactive,inactive,inactive,inactive,inactive,inactive
